Data taken from PubChem BioAssay (Tox21).
Unmarked numbers belong to inactive results. Records with an inconclusive call do not appear. A call without a number means that no potency is given here. Calls of active or inactive are those of the source. Unless noted, calls follow the shape of the dose curve; as a rule, active = well fitted curve in the direction sought with a large enough effect in the repeat runs; inconclusive = weak or mixed curves; inactive = no such curve, though single readings can be large; an effect the other way counts as inactive or inconclusive.

Tests used:
[1] = qHTS assay for small molecule agonists of the p53 signaling pathway (AID 651631; calls by dose curve; also: nearly all actives have a fitted effect of over 15% in size)
How it was run: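 Beta-lactamase reporter activity under p53 response elements was quantified in HCT-116 cells by FRET fluorescence, following 16 h incubation with test compounds at 37 °C and 2 h substrate development at room temperature.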

[2] = qHTS assay for small molecules that induce genotoxicity in human embryonic kidney cells expressing luciferase-tagged ATAD5 (AID 651632); also: nearly all actives have a fitted effect of over 15% in size
How it was run: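 Increased luciferase signal from ATAD5-tagged reporter cells indicates DNA-damage-driven ATAD5 induction. HEK293T cells are treated for 16 hr at 37C before detection with Amplite.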

[3] = qHTS assay for small molecule agonists of the p53 signaling pathway - cell viability (AID 651633; calls by dose curve;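 also: p53RE-bla HCT reporter cells with a stable beta-lactamase p53 reporter; series mostly up to about 83 µM; nearly all actives have a fitted effect of over 30% in size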)
How it was run: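 p53RE-bla cells were treated with compound for 16 hours at 37 C. Cytotoxicity was then measured as CellTiter-Glo luminescence after 30 min at room temperature.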

[4] = qHTS assay for small molecules that induce genotoxicity in human embryonic kidney cells expressing luciferase-tagged ATAD5 - cell viability (AID 651634; calls by dose curve; also: nearly all actives have a fitted effect of over 25% in size)
How it was run: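 Cytotoxicity counterscreen in HEK293T cells bearing an ATAD5-luciferase reporter: live-cell protease activity measured by CellTiter-Fluor fluorescence after 15.5 hr compound exposure.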

[5] = qHTS assay for small molecule disruptors of the mitochondrial membrane potential - cell viability (AID 720634; calls by dose curve;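 also: human HepG2 liver cancer cells; series mostly up to about 83 µM; nearly all actives have a fitted effect of over 20% in size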)
How it was run: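 After overnight attachment at 37 C, HepG2 cells received compound or DMSO vehicle for 1 hr. Viability is then taken from ATP-driven luminescence following a 30 min room-temperature CellTiter-Glo step.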

[6] = qHTS assay to test for compound auto fluorescence at 590 nm (red) in HepG2 cells (AID 720674)
How it was run: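 Fluorescence at 590 nm emission following 540 nm excitation was recorded from HepG2 wells one hour after compound transfer, with DMSO-only wells as vehicle and Rose Bengal sodium equivalency as the scale.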

[7] = qHTS assay to test for compound auto fluorescence at 535 nm (green) in HepG2 cells (AID 720675)
[8] = qHTS assay to test for compound auto fluorescence at 460 nm (blue) in HEK293 cells (AID 720678)
How it was run: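 Cells were seeded and left to adhere for 4-5 hr at 37C. Compounds were then pin-transferred. After an overnight incubation at 37C under 5% CO2, intrinsic fluorescence at 405/460 nm was measured and referenced to triamterene.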

[9] = qHTS assay to test for compound auto fluorescence at 590 nm (red) in HEK293 cells (AID 720679)
How it was run: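 Each well held 2,000 HEK293 cells in medium containing 10% dialyzed FBS. Following 4-5 hr attachment at 37C, 23 nL test compound or DMSO was added; plates sat overnight, and red fluorescence (540/590nm) was recorded.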

[10] = qHTS assay to test for compound auto fluorescence at 535 nm (green) in HEK293 cells (AID 720680)
[11] = qHTS assay to test for compound auto fluorescence at 460 nm (blue) in HEK293 cell free culture (AID 720681)
How it was run: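 Compounds were added to cell-free DMEM with 10% FBS and fluorescence read directly. The blue channel used 405 nm excitation and 460 nm emission, with triamterene as the reference fluorophore.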

[12] = qHTS assay to test for compound auto fluorescence at 535 nm (green) in HEK293 cell free culture (AID 720682)
How it was run: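 Each library compound, or DMSO control, is added by pintool to medium alone, comprising DMEM and 10% FBS. Emission at 535 nm following 485 nm excitation is quantified against fluorescein.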

[13] = qHTS assay to test for compound auto fluorescence at 590 nm (red) in HEK293 cell free culture (AID 720683)
How it was run: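 Cell-free wells of DMEM with 10% FBS received compound, and intrinsic fluorescence was read at excitation/emission 540/590 nm. Values expressed as equivalence to Rose Bengal sodium.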

[14] = qHTS assay to test for compound auto fluorescence at 590 nm (red) in HepG2 cell free culture (AID 720684)
How it was run: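 Compounds are added to culture medium (MEM, 10% FBS) lacking cells, then fluorescence is read at excitation 540 nm, emission 590 nm, with Rose Bengal sodium as the equivalency standard.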

[15] = qHTS assay to test for compound auto fluorescence at 460 nm (blue) in HepG2 cell free culture (AID 720685)
How it was run: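 Compound (23 nL) or DMSO pinned into cell-free MEM with 10% FBS; blue fluorescence read at 405/460 nm excitation/emission, expressed as auto-fluorescence equivalency to triamterene.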

[16] = qHTS assay to test for compound auto fluorescence at 535 nm (green) in HepG2 cell free culture (AID 720686)
[17] = qHTS assay to test for compound auto fluorescence at 460 nm (blue) in HepG2 cells (AID 720687)
How it was run: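 HepG2 cells in MEM with 10% FBS, attached overnight at 37 C, were exposed to compound or DMSO for 1 hr at 37 C, 5% CO2. Blue fluorescence was read at 405/460 nm, with triamterene as reference fluorophore.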

[18] = biological target: Glucocorticoid receptor (Homo sapiens) (UniProt P04150); test: qHTS assay to identify small molecule agonists of the glucocorticoid receptor (GR) signaling pathway (AID 720691; active = well fitted activation curve with a large enough effect in the signal ratio in the repeat runs, not every such curve was filed as active; the % refers to the signal ratio)
How it was run: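 Agonist mode in a HeLa line carrying a GRE-controlled beta-lactamase reporter. Compounds act for 18 h at 37 C before a 2 h room-temperature FRET substrate step and fluorescence reading.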

[19] = biological target: Glucocorticoid receptor (Homo sapiens) (UniProt P04150); test: qHTS assay to identify small molecule antagonists of the glucocorticoid receptor (GR) signaling pathway (AID 720692; active = well fitted inhibition curve with a large enough effect in the signal ratio in the repeat runs, not every such curve was filed as active; the % refers to the signal ratio)
How it was run: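 Cells plated, rested 4 h at 37 C/5% CO2; compounds in DMSO pin-transferred; dexamethasone added to 5 nM final; 18 h at 37 C; B/G FRET substrate added, 2 h room temperature; fluorescence measured.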

[20] = qHTS assay for small molecule disruptors of the mitochondrial membrane potential (AID 720635); also: potency is read from the fitted curve at half-maximal effect
How it was run: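 HepG2 cells exposed to compound 1 hr at 37C, then Mito-MPS dye 30 min. Ratio read of aggregate (540/590 nm) versus monomer (490/535 nm) fluorescence.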

Sequence of Glucocorticoid receptor (Homo sapiens) (P04150 whole entry, looked up): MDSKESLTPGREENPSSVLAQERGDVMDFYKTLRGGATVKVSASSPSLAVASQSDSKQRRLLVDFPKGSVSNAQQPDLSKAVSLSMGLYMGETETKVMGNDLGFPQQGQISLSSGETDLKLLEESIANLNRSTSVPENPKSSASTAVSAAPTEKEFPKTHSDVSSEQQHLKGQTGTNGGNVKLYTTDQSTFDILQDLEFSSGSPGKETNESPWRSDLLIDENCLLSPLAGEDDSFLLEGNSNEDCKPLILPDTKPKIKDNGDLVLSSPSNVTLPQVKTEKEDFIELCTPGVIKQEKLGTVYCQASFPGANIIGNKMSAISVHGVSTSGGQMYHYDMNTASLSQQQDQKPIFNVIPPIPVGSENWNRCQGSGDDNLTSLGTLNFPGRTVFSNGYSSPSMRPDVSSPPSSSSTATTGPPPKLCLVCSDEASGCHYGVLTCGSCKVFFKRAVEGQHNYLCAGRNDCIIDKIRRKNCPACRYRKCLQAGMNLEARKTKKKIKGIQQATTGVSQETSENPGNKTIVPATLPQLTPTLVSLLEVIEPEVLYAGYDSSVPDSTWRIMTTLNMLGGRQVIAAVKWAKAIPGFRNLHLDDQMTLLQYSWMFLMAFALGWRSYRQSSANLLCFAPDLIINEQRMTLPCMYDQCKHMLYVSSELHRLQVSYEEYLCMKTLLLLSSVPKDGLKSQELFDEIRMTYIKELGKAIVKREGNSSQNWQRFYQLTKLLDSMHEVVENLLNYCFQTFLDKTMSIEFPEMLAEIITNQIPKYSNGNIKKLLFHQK

Structure (SMILES) | outcome [1] | Potency [2] | outcome [3] | Potency [4] | outcome [5] | outcome [6] | outcome [7] | outcome [8] | outcome [9] | outcome [10] | outcome [11] | outcome [12] | outcome [13] | outcome [14] | outcome [15] | outcome [16] | outcome [17] | Potency [18] | outcome [19] | Potency [20]
CNC(=O)[C@H]1O[C@@H](n2cnc3c(NCc4cc(Cl)ccc4OCc4cc(C)no4)ncnc32)[C@H](O)[C@@H]1N | inactive | inactive | inactive | inactive | inactive | inactive | inactive | inactive | inactive | inactive | inactive | inactive | inactive | inactive | inactive | inactive | inactive | inactive | inactive | –
CCCCCCOc1ccccc1C(N)=O | – | inactive | inactive | inactive | inactive | inactive | inactive | inactive | inactive | inactive | inactive | inactive | – | inactive | inactive | inactive | – | inactive | – | 6.68 µM (active)
CC(C)C(=O)OCCc1ccccc1 | – | inactive | inactive | inactive | inactive | inactive | inactive | inactive | inactive | inactive | inactive | inactive | – | inactive | inactive | inactive | inactive | – | – | –
O=Cc1ccc(Cl)c(Cl)c1 | – | inactive | inactive | inactive | inactive | inactive | inactive | inactive | inactive | inactive | inactive | inactive | inactive | inactive | inactive | inactive | – | inactive | inactive | –
CCNC(=O)C1CC(C)CCC1C(C)C (centres undefined) | – | inactive | inactive | inactive | inactive | inactive | inactive | inactive | inactive | inactive | inactive | – | inactive | inactive | inactive | inactive | inactive | inactive | – | –
O=C(O)c1cc(Br)c(O)c(Br)c1 | – | inactive | inactive | inactive | inactive | inactive | inactive | inactive | inactive | inactive | inactive | inactive | – | inactive | inactive | inactive | inactive | inactive | inactive | inactive
CC(CC=O)CCCC(C)(C)O (centres undefined) | – | inactive | inactive | inactive | inactive | inactive | – | inactive | inactive | inactive | inactive | inactive | inactive | inactive | inactive | inactive | inactive | inactive | inactive | inactive
